PMC4336329 (PLoS ONE, 2015)
About 14,000 (4.5%) of roughly 310,000 compounds showed an effect of 50% or more. Effects have a minus sign here. This is one part of a sample in which strong results are shown more often than they occur.

Each molecule was assayed against human ether-à-go-go-related gene (hERG) potassium channel (human, UniProt Q12809) (assay: primary screen, population patch clamp on CHO cells stably expressing hERG; higher = less effect of the substance).
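Note: peak tail current of the secondary pulse compared with the same well before compound.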

Chain of human ether-à-go-go-related gene (hERG) potassium channel (Q12809 whole entry, looked up): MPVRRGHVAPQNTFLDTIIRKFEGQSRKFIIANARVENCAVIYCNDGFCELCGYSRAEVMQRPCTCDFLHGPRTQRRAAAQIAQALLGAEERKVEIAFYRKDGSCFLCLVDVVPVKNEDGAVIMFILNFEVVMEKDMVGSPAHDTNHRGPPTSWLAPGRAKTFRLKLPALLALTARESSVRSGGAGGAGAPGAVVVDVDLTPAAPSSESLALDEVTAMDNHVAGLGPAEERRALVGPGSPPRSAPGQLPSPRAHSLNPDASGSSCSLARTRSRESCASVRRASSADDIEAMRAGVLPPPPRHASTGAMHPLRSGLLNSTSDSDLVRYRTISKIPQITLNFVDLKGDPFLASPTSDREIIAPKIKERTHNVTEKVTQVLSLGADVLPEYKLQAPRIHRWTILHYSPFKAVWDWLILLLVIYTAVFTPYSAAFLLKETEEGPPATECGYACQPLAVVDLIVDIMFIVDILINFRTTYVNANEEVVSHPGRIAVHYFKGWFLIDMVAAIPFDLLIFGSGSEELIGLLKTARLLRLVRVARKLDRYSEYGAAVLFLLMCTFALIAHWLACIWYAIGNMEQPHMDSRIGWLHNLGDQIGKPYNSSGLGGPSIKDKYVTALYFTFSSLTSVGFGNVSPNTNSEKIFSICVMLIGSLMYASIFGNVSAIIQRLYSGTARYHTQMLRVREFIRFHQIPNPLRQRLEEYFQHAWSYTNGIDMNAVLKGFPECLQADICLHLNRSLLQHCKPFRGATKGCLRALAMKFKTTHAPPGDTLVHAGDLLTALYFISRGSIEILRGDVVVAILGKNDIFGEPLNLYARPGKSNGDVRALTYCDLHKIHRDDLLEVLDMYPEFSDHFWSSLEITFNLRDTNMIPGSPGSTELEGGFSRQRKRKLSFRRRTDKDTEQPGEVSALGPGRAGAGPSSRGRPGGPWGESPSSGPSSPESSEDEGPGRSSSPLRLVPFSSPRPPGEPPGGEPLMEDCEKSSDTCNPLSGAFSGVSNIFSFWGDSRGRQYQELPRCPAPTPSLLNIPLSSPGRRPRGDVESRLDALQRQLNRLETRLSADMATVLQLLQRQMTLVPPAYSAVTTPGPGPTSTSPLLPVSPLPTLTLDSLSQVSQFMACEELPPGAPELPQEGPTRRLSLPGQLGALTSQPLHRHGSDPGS

SMILES	hERG current change (%, negative = inhibition) at 10uM [%]
COc1cccc(NC(=O)c2cc([N+](=O)[O-])ccc2N2CCN(C)CC2)c1	-57.7
I.c1ccc2c(c1)nc(N1CCCCCC1)c1ccccc12	0.834
CC(C)c1onc(C(=O)N2C(C)CCCC2C)c1[N+](=O)[O-] (centres unmarked)	18.8
CC(OCC(O)CN(C)Cc1nc2ccccc2c(=O)[nH]1)c1ccc(Cl)cc1 (centres unmarked)	-34
Cc1nn(-c2ccc(F)cc2)c(C)c1CN1CCN(CCc2ccccc2)C(CCO)C1 (centres unmarked)	-67.5
CC(C)N(CCn1cnc2c([nH]c3ccccc32)c1=O)C(C)C	-68.1
O=C(CN1CCCN(S(=O)(=O)c2ccc(F)cc2)CC1)Nc1c(Cl)cccc1Cl	-27.1
Br.COc1c2c(cc3c1OCO3)CCN(C)C2	0.899
CCOC(=O)c1sc(NC(=O)CSc2nnc(-c3ccc(OC)cc3)n2CCOC)nc1C	-27.3
CC(C)CC(=O)Nc1ccccc1-c1nnn(CC(=O)N2CCc3ccccc3C2)n1	-37.3
COC(=O)c1ccccc1NC(=O)COC(=O)c1cccnc1	6.42
O=C(NNc1cc(Cl)cc(Cl)c1)C1CCC1	21.9
COc1ccc(C(=O)N2CCN(CCNC(=O)C(=O)Nc3ccc(Br)cc3)CC2)cc1	-80
CC(C)(C)c1ccc(OCCCCCCN2CCNCC2)cc1	-0.393
c1ccc2c(c1)Cc1ccccc1O2	14.7
Cc1ccc(S(=O)(=O)N2CCC(C(=O)NCCC3=CCCCC3)CC2)cc1C	-11.6
Cc1ccc(NC(=O)c2cccc(N3C(=O)C4C5C=CC(C5)C4C3=O)c2)cc1C (centres unmarked)	-7.07
CC1CCN(S(=O)(=O)c2ccc(NC(=O)C3CSC4(C)CCC(=O)N34)cc2)CC1 (centres unmarked)	-6.34
OCCC1CN(Cc2ccccc2-c2ccco2)CCN1Cc1ccsc1 (centres unmarked)	-51
O=C(COC(=O)c1cc([N+](=O)[O-])ccc1N1CCOCC1)Nc1cccc(F)c1	-28.5
Cc1cc(Cl)ccc1C(=O)C1CCCN(C(=O)c2snnc2C)C1 (centres unmarked)	-56.1
COC(=O)C1=C(C)NC(C)=C(C(=O)OCCN(C)Cc2ccccc2)C1c1cccc([N+](=O)[O-])c1.Cl (centres unmarked)	0.0465
CCn1c(C(=O)N2CCc3ccccc3C2)cc2sccc21	-3.24
COc1ccc(C(NC(=O)c2cccnc2)c2cc(Cl)c3cccnc3c2O)cc1OC (centres unmarked)	10.5
Cc1nc2ccccc2nc1Nc1cccc(Cl)c1	9.24
COc1cccc(CN2CCC(n3nccc3NC(=O)C3CC3)CC2)c1	-44.7
N/C(Cc1ccc([N+](=O)[O-])cc1)=N\OC(=O)c1ccco1	-26.8

SMILES	hERG current change (%, negative = inhibition) at 10uM [%]
CN(C)CCNc1nc(-c2ccccc2)nnc1C(F)(F)F	-3.83
CCOC(=O)C(C)Sc1nc2ccccc2c(=O)n1CC1CCCCC1 (centres unmarked)	-10.1
Cn1cnnc1SCc1ccc(C(=O)N/N=C/c2cccs2)cc1	4.87
O=C(NCCCC1CCCC1)C1CCC(=O)N(Cc2ccc(Cl)cc2)C1 (centres unmarked)	-61.4
O=C1CN(C(=O)COC(=O)C2CC(=O)N(Cc3ccco3)C2)c2ccccc2N1 (centres unmarked)	-7.99
CSc1ccccc1NC(=O)Nc1ccc(Cl)cc1	-1.3
COc1cc(NC(=O)CCc2nnc3ccc(N4CCCC4)nn23)cc(OC)c1OC	6.49
Cl.OC1(CN2CCOCC2)C2CC3CC(C2)CC1C3 (centres unmarked)	11
CN(Cc1ccccc1OCCO)CC1CCCN(CCc2ccc(Cl)cc2)C1 (centres unmarked)	-66.9
COC(=O)[C@@]1(Cc2ccc(F)cc2)[C@H]2c3cc(C(=O)N4CCCC4)n(CCO)c3C[C@H]2CN1C(=O)c1ccccc1	-51.4
Cc1ccc(/C=N/Nc2ncnc3nc[nH]c23)cc1	-18.6
O=C(Nc1nccs1)C1CCCCN1S(=O)(=O)c1ccccc1 (centres unmarked)	4.8
Cl.O=c1[nH]c2ccccc2n1CCCN1CCCCC1	16.5
O=C(CNC1CCCCCC1)Nc1ccc(S(=O)(=O)NC2CC2)cc1	1.98
CCN(CC(=O)NCc1cccs1)C(=O)/C=C/c1cccc(Br)c1	-66.8
O=C(NCCCN1CCOCC1)c1cc(-c2ccc(Br)cc2)on1	-58.6
CCC1CCCCN1CCCNC(=O)CSc1nc2nc(C)c(Cc3ccc(C)cc3)c(C)n2n1 (centres unmarked)	-47.8
COc1cc(OC)cc(C(=O)/C=C2\Sc3ccccc3N2C)c1	9.82
CCCCCn1c(C(C)NC(=O)CCC)nc2ccccc21 (centres unmarked)	-48.4
CC1CN(c2ccc([N+](=O)[O-])cn2)CC(C)O1 (centres unmarked)	-19.7
Nc1c(C(=O)NC2CCCC2)c2nc3ccccc3nc2n1N	25.1
O=C(/C=C/c1cccc([N+](=O)[O-])c1)Nn1c(-c2ccccc2F)nc2ccccc2c1=O	-23.1
CCCCn1nnc(NC(=S)NC(=O)c2cccs2)n1	9.16
COc1cc(CNC(C)c2ccccc2)cc(Cl)c1OCC(=O)Nc1ccccc1.Cl (centres unmarked)	9.86
COC(=O)c1cccc(NC(=O)CN2CCN(Cc3ccccc3)CC2)c1	-16
CC(C)N(C(=O)Cn1c(SCC(=O)NCc2ccc3c(c2)OCO3)nc2ccccc21)C(C)C	-34.1
